Shown is part of a subset that was picked to be rich in hits.
nsP2pro inh – blocks chikungunya virus nsP2 protease peptide cleavage | 1.1% of 31,000 active | Q8JUX6 | Potency, µM (top dose mostly 24.9 µM), without a hit: top-dose activity change, negative = inhibition, actives largely listed as inhibitors | FRET peptide cleavage, nsP2pro, fluorescence 1 h; also: nearly all actives have a fitted effect of over 60% in size
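Enzyme 150 nM, substrate 2.5 uM (both final); Tris-HCl 10 mM pH 8.0 + 0.01% Tween 20; cpd up to 25 uM, 7 pts; 15 min preinc., 1 h RT; fluorescence ex 525/em 598.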
CHIKV nsP2 cell – secondary cell-based test for CHIKV nsP2 protease inhibitors; shares compounds with nsP2pro inh; cell-based CHIKV nsP2 protease reporter assay; Potency, µM (titrated, usually from 51.1 µM), inactives show at the top dose activity change, negative = inhibition, hits mostly inhibitors; 10% of 450 active; AID 1964100; also: nearly all actives have a fitted effect of over 70% in size
CHIKV NSP2 FL – inhibits full-length CHIKV NSP2 enzyme; Potency, µM (titrated, usually from 50.7 µM), without a hit: top-dose activity change, negative = inhibition, hits mostly inhibitors; Full-length CHIKV NSP2 protease enzymatic counterscreen; shares compounds with nsP2pro inh; 39% of 410 active; AID 1964101; also: nearly all actives have a fitted effect of over 65% in size
Furin counter – selectivity counter-screen for CHIKV nsP2 protease inhibitors: human furin. 6% of 410 active. shares compounds with nsP2pro inh. Potency, µM (titrated, usually from 50.6 µM), without a hit: at the highest dose activity change, negative = inhibition, usual class: inhibitors. Recombinant human furin enzymatic counterscreen, fluorogenic substrate
Target sequence (P09958 whole entry, looked up): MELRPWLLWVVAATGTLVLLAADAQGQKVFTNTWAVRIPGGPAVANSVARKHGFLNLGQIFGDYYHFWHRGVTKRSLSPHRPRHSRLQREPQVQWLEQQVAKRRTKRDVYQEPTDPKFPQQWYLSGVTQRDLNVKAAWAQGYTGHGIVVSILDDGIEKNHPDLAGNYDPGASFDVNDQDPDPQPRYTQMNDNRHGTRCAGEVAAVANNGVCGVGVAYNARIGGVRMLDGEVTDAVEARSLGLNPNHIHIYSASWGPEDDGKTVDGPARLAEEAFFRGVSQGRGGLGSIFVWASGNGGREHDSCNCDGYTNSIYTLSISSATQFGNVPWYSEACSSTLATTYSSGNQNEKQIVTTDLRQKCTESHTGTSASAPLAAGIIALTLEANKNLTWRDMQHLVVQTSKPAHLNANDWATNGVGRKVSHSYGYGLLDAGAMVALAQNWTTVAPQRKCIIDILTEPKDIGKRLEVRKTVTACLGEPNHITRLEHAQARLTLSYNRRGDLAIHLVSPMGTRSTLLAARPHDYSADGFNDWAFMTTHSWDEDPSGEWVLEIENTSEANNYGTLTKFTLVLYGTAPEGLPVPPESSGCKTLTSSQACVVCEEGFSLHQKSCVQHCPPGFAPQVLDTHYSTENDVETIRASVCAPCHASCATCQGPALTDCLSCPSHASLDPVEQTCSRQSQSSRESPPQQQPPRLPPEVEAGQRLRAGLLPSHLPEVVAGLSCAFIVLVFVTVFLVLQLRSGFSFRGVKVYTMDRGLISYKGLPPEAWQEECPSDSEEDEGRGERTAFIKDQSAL
nsP2 NS23 pep – selectivity test for CHIKV nsP2 protease inhibitors: endogenous NS2/3 peptide; 34% of 410 active; Potency, µM (top dose mostly 51 µM), for inactives: at the highest dose activity change, negative = inhibition, hits mostly inhibitors; shares compounds with nsP2pro inh; AID 1964103; Purified CHIKV nsP2 protease, endogenous NS2/3 peptide cleavage; also: nearly all actives have a fitted effect of over 55% in size
Papain counter – papain protease inhibition, counterscreen for nsP2pro inhibitors | purified papain protease activity, enzymatic inhibition | shares compounds with nsP2pro inh | 5% of 410 active | Potency, µM (top dose mostly 51 µM), for the others: top-dose activity change, negative = inhibition, hits mostly inhibitors
nsP2pro conf qHTS – confirmation of CHIKV nsP2 protease inhibitors. shares compounds with nsP2pro inh. AID 1964105. CHIKV nsP2 protease enzymatic activity, qHTS. Potency, µM (doses to about 25.5 µM), without a hit: top-dose activity change, negative = inhibition, hits mostly inhibitors. 43% of 410 active; also: nearly all actives have a fitted effect of over 75% in size
HCV NS3 4A cs – HCV NS3/4A protease inhibition, counterscreen; 20% of 410 active; Potency, µM (top dose mostly 50.9 µM), hits mostly inhibitors; HCV NS3/4A protease biochemical counterscreen; shares compounds with nsP2pro inh; also: nearly all actives have a fitted effect of over 55% in size
* hit, by the source's call; i = inactive; ? = inconclusive; [ ] = remark or other dose. Calls follow the shape of the full dose curve. % is scaled to controls: 0 for no effect and ±100 for the full control effect; potency is read from the fitted curve at half-maximal effect.

SMILES	nsP2pro inh	others
O=C(COc1ccccc1)N1C[C@@H]2C[C@H](C1)c1c(NS(=O)(=O)c3ccccc3)ccc(=O)n1C2	?	CHIKV nsP2 cell=4.0%;CHIKV NSP2 FL=16.3µM*;Furin counter=-4.1%;nsP2 NS23 pep=?;Papain counter=-3.3%;nsP2pro conf qHTS=?;HCV NS3 4A cs=?
C=C1C[C@]23C[C@@]1(O)CC[C@H]2[C@@]12C=C[C@H](O)[C@@](C)(C(=O)O1)[C@H]2[C@@H]3C(=O)O	-11.6%
N#Cc1ccc(-c2ccc(CNc3ccc(N4CCOCC4)cc3)o2)cc1	-19.7%
COc1ccc2nc(-c3cccc(C)c3)sc2c1	-2.0%
CCCS(=O)(=O)Nc1ccc(=O)n2c1[C@@H]1C[C@@H](CN(C(=O)c3ccc(F)cc3)C1)C2	-1.4%[39.2 µM]
COCCn1c(C)cnc1CCNS(=O)(=O)c1cc(OC)ccc1OC	1.1%
O=C(c1cnccn1)N1C[C@@H]2OCC(=O)N(CC3CCCCC3)[C@@H]2C1	-29.0%[39.2 µM]
C#CCOc1ccc(C(C)=O)cc1-c1nnc2n1N=C(c1ccc(OC)c(OC)c1)CS2	i
CCN1C(=O)c2ccccc2Sc2ccc(NC(=O)c3cccc(C)c3)cc21	-4.5%
Cc1cc(NC(=O)c2cccc(NC(=O)/C=C/CN(C)C)c2)ccc1Nc1nccc(-c2cccnc2)n1	215.2%
CCCCCCCCCCCCCCCc1cccc(O)c1C(=O)O	83.7%
CN1C(=O)N(C[C@H](C(=O)NO)[C@@H](CC2CCCC2)C(=O)N2CCCCC2)C(=O)C1(C)C	-3.9%
CC(C)COC(=O)N1[C@@H](c2ccco2)[C@@H](CO)C[C@]12CCCCNC2=O	?	CHIKV nsP2 cell=2.1%;CHIKV NSP2 FL=-14.7%;Furin counter=-10.2%;nsP2 NS23 pep=?;Papain counter=-3.6%;nsP2pro conf qHTS=-18.4%;HCV NS3 4A cs=?
CC(C)(C)OC(=O)N1CCC(c2c(C(=O)NCCc3ccccc3)cnn2-c2ccc(F)cc2F)CC1	3.8%
CC[C@H]1OC(=O)[C@H](C)[C@@H](O[C@H]2C[C@@](C)(OC)[C@@H](O)[C@H](C)O2)[C@H](C)[C@@H](O[C@@H]2O[C@H](C)C[C@H](N(C)C)[C@H]2O)C(C)(O)C[C@@H](C)/C(=N\OCOCCOC)[C@H](C)[C@@H](O)[C@]1(C)O (some centres undefined)	-3.7%
CC(C)C[C@H](NC(=O)OCc1ccccc1)C(=O)N[C@@H](CC1CCNC1=O)C(O)S(=O)(=O)O (some centres undefined)	-23.6%
CN(C)c1ccc(CNc2nc(-c3ccco3)nn2C(=O)c2cccc([N+](=O)[O-])c2)cc1	-5.3%
C[C@@H](COc1ccc(Oc2ccccc2)cc1)Oc1ccccn1	-9.5%[39.2 µM]
O=C(Nc1cncnc1)c1cccs1	-2.6%
CC(=O)Nc1sc2c(c1-c1ccc(C(N)=O)cc1)CCNC2	i
Cc1ccc(S(=O)(=O)Nc2cc(C(=O)Nc3nc(-c4ccccc4)cs3)ccn2)cc1	-2.6%
CCOC(=O)c1cccc(CNc2ccc(N(C)C(=O)Nc3ccccc3)cc2)c1	?	CHIKV nsP2 cell=?;CHIKV NSP2 FL=-12.9%;Furin counter=-11.3%;nsP2 NS23 pep=-7.5%;Papain counter=?;nsP2pro conf qHTS=-3.2%;HCV NS3 4A cs=i
COc1ccc(Cl)cc1C(=O)Nc1nc(-c2ccccc2)cs1	-3.3%
CCCCC1C(=O)N(c2ccccc2)N(c2ccc(O)cc2)C1=O (centres undefined)	8.81µM*	CHIKV nsP2 cell=?;CHIKV NSP2 FL=20.6µM*;Furin counter=-12.9%;nsP2 NS23 pep=6.51µM*;Papain counter=-12.4%;nsP2pro conf qHTS=7.98µM*;HCV NS3 4A cs=i
CCOC(=O)Nc1cc(-c2ccc(C)c(NS(C)(=O)=O)c2)nn2c(C)nnc12	2.4%
SMILES	nsP2pro inh	others
O=C(CCC1CCCC1)Nc1ccc(-c2nnc3n2CCCC3)cc1	4.8%
CN(CCCN1c2ccccc2CCc2ccccc21)C(=O)C1CNCCO1 (centres undefined)	-10.7%
CN1C[C@H](C(=O)Nc2ccccc2)C[C@H]1c1cccc(C(F)(F)F)c1	-6.0%[39.2 µM]
Cc1ccnc(NC(=S)N2CCN(c3ccccc3C(F)(F)F)CC2)c1	-1.4%
CCN1Cc2ccccc2NC(=O)C12CCNC2 (centres undefined)	8.91µM*	CHIKV nsP2 cell=?;CHIKV NSP2 FL=6.43µM*;Furin counter=-22.5%;nsP2 NS23 pep=14.4µM*;Papain counter=-3.7%;nsP2pro conf qHTS=8.85µM*;HCV NS3 4A cs=3.62µM*
CCc1ccc(S(=O)(=O)Nc2cnccc2C(=O)Nc2nc(-c3ccccc3)cs2)cc1	i
CCC1(N2CCN(C(=O)c3ccccc3C(F)(F)F)CC2)CCN(C(=O)C(C)C)C1 (centres undefined)	-2.4%
OCc1ccc(-c2ccc(-c3ccc(CO)s3)o2)s1	2.16µM*	CHIKV nsP2 cell=-4.3%[17.6 µM];CHIKV NSP2 FL=4µM*;Furin counter=?;nsP2 NS23 pep=?;Papain counter=i;nsP2pro conf qHTS=3.1µM*;HCV NS3 4A cs=i
Cc1ccc(CS(=O)(=O)c2ncc(Cl)c(C(=O)Nc3nc4ccc(F)cc4s3)n2)cc1	-0.1%
Cc1c(C(=O)Nc2ccc(N3CCC(N4CCOCC4)CC3)c(C#N)c2)cnn1-c1ccc(Cl)cc1	-28.1%
Cc1cc(NC(=O)NCCN2CCC(O)(Cc3ccccc3)CC2)c2ccccc2n1	4.2%
CCN(CC)C(=O)[C@@H]1CCC[C@@H](NC(=O)c2ccc(Cl)cc2)CN(C)C(=O)C1	-6.7%[39.2 µM]
CNc1oc(-c2ccccc2-c2ccccc2)nc1C#N	0.7%
Cc1cccc(C(=O)Nc2ccc(N3CCN(c4ccc(F)cc4)CC3)c(C(=O)O)c2)c1	?	CHIKV nsP2 cell=50.0%;CHIKV NSP2 FL=7.3µM*;Furin counter=-23.4%;nsP2 NS23 pep=16.3µM*;Papain counter=-2.6%;nsP2pro conf qHTS=8.96µM*;HCV NS3 4A cs=4.11µM*
CC(=O)OCC1=C(C(=O)O)N2C(=O)[C@@H](NC(=O)Cc3cccs3)[C@H]2SC1	0.1%
O=C(Cc1ccccc1)NCc1ccnc2[nH]ccc12	-1.3%[39.2 µM]
COc1cc(O)c(C(CC(=O)N2CCCC(C)C2)c2ccc(C)cc2)c(OC)c1 (centres undefined)	2.3%
O=C(CN1CCN(c2ccc(Cl)cc2)CC1)Nc1ccc(F)cc1F	-22.6%
Cc1nn(-c2ccccn2)c(C)c1[C@@H]1C=C[C@@H](NC(=O)NC(C)C)C1	10µM*	CHIKV nsP2 cell=?;CHIKV NSP2 FL=18.8µM*;Furin counter=-8.0%;nsP2 NS23 pep=?;Papain counter=-5.2%;nsP2pro conf qHTS=13µM*;HCV NS3 4A cs=13.3µM*
Cc1ccccc1C(=O)N1CCc2cc(N3CCC(NC(=O)Cc4ccccc4)C3)ccc21 (centres undefined)	i
CC(=O)N[C@H]1[C@H](O[C@H]2CC[C@@]3(C)C(CC[C@]4(C)C3CC=C3C5CC(C)(C)CC[C@]5(C(=O)O)C(O)C[C@]34C)C2(C)C)O[C@H](CO[C@@H]2O[C@H](C)[C@H](O)[C@H](O)[C@H]2O[C@@H]2OC[C@@H](O)[C@H](O)[C@H]2O)[C@@H](O)[C@@H]1O (some centres undefined)	13.4%[5.1 µM]
